CtBP-E1A inh: blocks the CtBP interaction with E1A. AlphaScreen GST-E1A/His-CtBP binding, 1536-well; active compounds read low. activity change, % (concentration not given with the values). 0.49% of 340,000 active; in the data active means activity change below about -65%; inconclusive means mostly about -30% to -63%
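GST-E1A and His-tagged CtBP (125 nM each as 5X stock) were preincubated with pin-transferred compound for 2 h at 37 °C in the dark, then glutathione donor and nickel acceptor beads were added for 1 h before AlphaScreen reading.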
DT40 TDP1 CPT: DT40-hTDP1 cell growth loss with CPT; Potency, µM (highest dose often 46.2 µM), without a hit: top-dose activity change, negative = growth inhibition, most hits filed as inhibitors; 12% of 420,000 active; chicken DT40 Tdp1-/-;hTDP1 cells + 20 nM CPT, ATP luminescence, 48 h; AID 686979; further: potency means the concentration at half of the fitted maximal effect; nearly all actives have a fitted effect of over 55% in size
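Chicken DT40 Tdp1-/- cells stably complemented with human TDP1 were seeded at 400 cells/well in medium containing 20 nM camptothecin, exposed to pin-transferred compounds, and grown at 37 °C for at least 48 hr. Viability was read as ATP luminescence.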
Six1-Eya2 blk: Six1/Eya2 interaction inhibition | AID 651725 | activity change, % (no concentration beside the values) | 0.56% of 360,000 active | Q15475+O00167 | AlphaScreen GST-Six1/His-Eya2 binding, biochemical; active compounds read low; in the data active means activity change below about -65%; inconclusive means mostly about -30% to -63%
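Six1/Eya2 binding was read as AlphaScreen signal after compounds were pinned into GST-Six1 plus His-tagged Eya2 (5X stock 250/500 nM) in pH 8.0 Tris/NaCl/TCEP buffer, beads added, then incubated 1 h, 37 C, dark.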
TDP1 cell noCPT: qHTS for Inhibitors of human tyrosyl-DNA phosphodiesterase 1 (TDP1): qHTS in cells in absence of CPT | DT40 Tdp1-/- hTDP1 cells, no CPT, ATP luminescence, 48 h | Potency, µM (top dose mostly 46.2 µM), for inactives: top-dose activity change, negative = growth inhibition, hits mostly inhibitors | 15% of 420,000 active; further: potency means the concentration at half of the fitted maximal effect; nearly all actives have a fitted effect of over 55% in size
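No-CPT arm: Tdp1-/-;hTDP1 DT40 cells (400/well) plus compounds, incubated ≥48 hr at 37 °C. Readout CellTiter-Glo luminescence.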
IL1B secr inh: blocks inflammasome-driven IL-1 beta release; AID 743279; THP-1 LPS/ATP IL-1B secretion, AlphaLISA, 16 h; active compounds read low; activity change, % at 57.5 µM; 4.7% of 360,000 active; in the data active means activity change below about -50%; inconclusive means mostly about -30% to -49%
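THP-1 cells pretreated 1 hr with compounds (up to 57.5 uM final), then stimulated with LPS (250 ng/mL final) plus ATP (1.25 mM final); secreted IL-1B measured by AlphaLISA after 16 hr, decreased signal indicating inhibition.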
TDP1 inh: TDP1 (human) enzyme inhibition; Q9NUW8; recombinant TDP1, AlphaScreen DNA substrate cleavage; 0.28% of 350,000 active; Potency, µM (titrated, usually from 130 µM), for inactives: at the highest dose activity change, negative = inhibition, actives largely listed as inhibitors; further: potency means the concentration at half of the fitted maximal effect; nearly all actives have a fitted effect of over 40% in size
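E. coli-derived human Tdp1, 1 nM final. Cpd preinc 15 min RT; substrate 15 nM final, 5 min RT; AS bead mix 10 ug/ml final, 10 min RT. Signal loss = tyrosine-FITC cleavage. No-enzyme wells = max signal.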
* hit, by the source's call; ? = inconclusive; / = no result shown; [ ] = another dose, or the depositor's remark. Hits are enriched below; roughly 18% of the tested compounds scored in any of these assays. Unless noted, the call rests on the fitted dose curve; in most records, active means well fitted curve in the direction sought with a large enough effect; inconclusive means small, poorly fitted or top-dose-only effect, or another doubt; inactive means no such curve, though single readings can be large; an effect the other way counts as inactive or inconclusive. On the % scale 0 is the no-effect control and ±100 the full control effect.

SMILES	CtBP-E1A inh	DT40 TDP1 CPT	Six1-Eya2 blk	TDP1 cell noCPT	IL1B secr inh	TDP1 inh
CSc1nnc(CSCc2ccc(Cl)cc2Cl)n1-c1ccccc1	1.4	?	-1.2	20µM*	-16.3	2.1%
Cc1ccc(CNC(=O)Cn2ccn(-c3ccc(F)cc3)c(=O)c2=O)cc1	/	19.7%	/	2.8%	/	2.6%
Cc1ccc2[nH]c(=O)c(N3CCOCC3)c(-c3ccccc3)c2c1	0.1	?	2.3	?	1.7	-2.2%
O=c1c(-c2ccc(F)c(F)c2)nc2cncnc2n1Cc1ccc(F)cc1	/	14.6µM*	/	16.4µM*	/	/
CCOC(=O)C1(C)NC(c2cccs2)C2C(=O)N(c3ccc(OC)cc3)C(=O)C21 (stereo not drawn)	-5.6	10.3µM*	-1.7	18.4µM*	15.4	-3.0%
Cc1cccc(OCCCC(=O)NC(C)C)c1	2.9	-5.9%	-6.5	23.1µM*	-1.2	-3.4%
COc1cccc(NC(=O)CN(C)C(=O)c2ccc(Cl)c(S(=O)(=O)N3CCCCCC3)c2)c1	-25.6	?	6.1	14.6µM*	-18.7	1.6%
CCc1cccc(C)c1NC(=O)c1cc(S(=O)(=O)N(C)Cc2ccccc2)ccc1F	/	29.1µM*	/	8.2µM*	/	5.2%
COc1ccc2[nH]c(=O)c(CN(C(=O)c3ccco3)C(C)C)cc2c1	-11.2	-1.4%	-1.2	-10.8%	-0.5	8.7%
C=CCn1c(-c2oc3nc(-c4ccccc4)cc(-c4ccccc4)c3c2N)n[nH]c1=S	-0.4	?	-0.4	?	-13.1	10.1%
Cc1cccc(C)c1NC(=O)CN1CCN(C(=O)c2ccc(OCc3cn4ccccc4n3)cc2)CC1	3.9	-25.0%	0.8	?	19.6	44.7µM*
Cc1ccc2sc(N(CCCN(C)C)C(=O)c3ccc(S(=O)(=O)N(C)Cc4ccccc4)cc3)nc2c1C	?	?	?	?	-92.6*	7.4%
CCN(CC)S(=O)(=O)c1ccc(C(=O)NCC(=O)N/N=C/c2ccccc2OC)cc1	-6.1	-13.8%	-2.2	-3.6%	-3.0	-0.1%
O=C(NCCC1=CCCCC1)C1CCN(C(=O)N2CCOc3ccccc32)CC1	/	?	/	?	/	1.3%
COc1ccc(NS(=O)(=O)c2cccc(NC(=O)NC3CCCCC3)c2)cc1	-1.6	?	-4.4	23.1µM*	-69.2*	2.8%
O=S(=O)(Nc1cccnc1)c1cccnc1	0.0	-0.9%	-18.3	0.5%	1.7	/
CCNc1nc(C#N)nc(N2CCCCC2)n1	/	?	/	?	/	0.5%
COc1ccc(N2CC(C(=O)N[C@@H](CC(C)C)C(=O)NC3CCCCC3)CC2=O)cc1 (stereo partly drawn)	13.3	18.5%	-1.1	-21.6%	3.2	3.5%
CCNc1cc2c(cc1O)CCC1C2CCC2(C)C(O)CCC12 (stereo not drawn)	-2.4	7.31µM*	-13.8	23.1µM*	-101.1*	/
CN1CCN(C(=O)Cn2ncc3c([nH]c4ccccc43)c2=O)CC1	/	0.3%	4.0	-5.4%	3.0	-0.2%
Fc1ccccc1N1CCN(c2ncc3c(n2)CCN(Cc2ccc(Br)s2)C3)CC1	/	2.5%	/	4.3%	/	3.8%
Cc1ccc(OCCCCn2cnc3ccccc32)c(C)c1	5.6	13µM*	-1.9	8.2µM*	-29.4	0.0%
Cc1ccc(Nc2nc(NCCCN3CCOCC3)nc(N)c2[N+](=O)[O-])cc1	-15.5	-6.5%	-14.0	-10.5%	?	0.0%

Screening data from PubChem.
